# Screening results deposited in PubChem by National Center for Advancing Translational Sciences (NCATS).
# Compounds with a hit are over-represented: about 9.3% of the library has one in this group of screens.
# ELG1 DNA repair = inhibitors of ELG1-dependent DNA repair in HEK293T cells | HEK293T ELG1-luciferase reporter, luminescence, 16 h; DNA damage induced by 5-fluorouridine | Potency, µM (top dose mostly 46.1 µM), for the others: at the top dose activity change, negative = inhibition, hits mostly inhibitors | actives 2.3% (n = 330,000) | AID 504467; note: % is set by controls: 0 for no effect and ±100 for the full control effect; nearly all actives have a fitted effect of over 55% in size
#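 Luminescence from the luciferase reporter, measured 30 min after ONE-Glo reagent at room temperature, was the read-out. Beforehand, 2,000 cells per well were exposed for 16 hr at 37 °C to 5-fluorouridine together with compound or vehicle.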
# FLuc counter = firefly luciferase modulation, counter-screen for miR-21 project | purified FLuc, Km substrates, luminescence inhibition | Potency, µM (top dose mostly 57.5 µM), without a hit: at the highest dose activity change, negative = inhibition, actives largely listed as inhibitors | actives 6.9% (n = 360,000);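 note: plate controls were vehicle for no effect and reference inhibitor for full effect; nearly all actives have a fitted effect of over 55% in size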
# Target sequence (P08659 whole entry, looked up): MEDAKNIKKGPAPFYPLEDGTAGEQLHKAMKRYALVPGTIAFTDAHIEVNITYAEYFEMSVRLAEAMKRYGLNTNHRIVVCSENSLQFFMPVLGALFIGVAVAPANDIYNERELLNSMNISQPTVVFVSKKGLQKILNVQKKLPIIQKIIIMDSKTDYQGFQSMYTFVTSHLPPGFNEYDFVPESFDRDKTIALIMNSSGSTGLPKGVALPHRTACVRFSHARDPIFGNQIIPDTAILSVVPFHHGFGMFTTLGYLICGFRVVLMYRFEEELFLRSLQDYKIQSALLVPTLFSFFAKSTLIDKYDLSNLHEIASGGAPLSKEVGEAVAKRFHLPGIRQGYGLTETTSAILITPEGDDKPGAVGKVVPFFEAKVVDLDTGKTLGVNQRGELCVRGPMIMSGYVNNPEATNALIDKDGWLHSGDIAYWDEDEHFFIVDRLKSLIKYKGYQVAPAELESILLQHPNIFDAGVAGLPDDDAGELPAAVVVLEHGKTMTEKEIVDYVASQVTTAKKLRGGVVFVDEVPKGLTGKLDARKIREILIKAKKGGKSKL
#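 Purified P. pyralis luciferase, 10 nM final, with Km-level 10 uM D-luciferin and 10 uM ATP in 50 mM Tris acetate pH 7.5, 10 mM Mg acetate, 0.01% Tween-20, 0.05% BSA; 6-point qHTS titration about 60 µM downward; luminescence read.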
# SMN2 splice up = SMN2 splice variant enhancement; actives 2.8% (n = 210,000); AID 1458; HEK293 SMN2-luciferase splicing reporter, luminescence, 30-36 h; Potency, µM (highest dose often 46.1 µM), for inactives: at the highest dose activity change, positive = activation, hits mostly activators; note: % of control where 0% means no effect; nearly all actives have a fitted effect of over 55% in size
#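 HEK293 cells carry an SMN2 minigene-luciferase reporter in which exon 7 inclusion puts luciferase in frame. Cells were seeded at 2000 cells/well, attached for 10-12 hours, then exposed to compounds for 30-36 hours at 37C before ONE-Glo luminescence.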
# Rab9 promoter act = activates the Rab9 promoter; Potency, µM (series often up to 9.22 µM), for the others: at the top dose activation, negative = inhibition, usual class: activators; Huh7 Rab9 promoter-luciferase reporter, luminescence, 24 h; actives 2.8% (n = 320,000); AID 485297; note: % of control where 0% means no effect; nearly all actives have a fitted effect of over 60% in size
#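 Quantitative HTS format; Huh7 Rab9-luciferase reporter cells (1500/well) receive compound 2 h post-plating, incubate 24 h at 37 °C, then get luciferase reagent for 10 min before luminescence reading.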
# NPC1 prom act = activators of NPC1 promoter; Huh7 NPC1 promoter luciferase reporter, 24 h; Potency, µM (titrated, usually from 9.22 µM), for the others: at the highest dose activation, actives largely listed as activators; actives 2.4% (n = 320,000); AID 485313; note: % of control where 0% means no effect; nearly all actives have a fitted effect of over 60% in size
#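 Huh7 reporter cells (NPC1 promoter driving luciferase) are dosed with compound for 24 h at 37 °C, 5% CO2; luciferase detection reagent is then added and luminescence measured after 10 min at ambient temperature.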
# ELG1 genotox = induces genotoxicity in HEK293T cells with luciferase-tagged ELG1; HEK293T ELG1-luciferase reporter, luminescence, 16 h; Potency, µM (series often up to 46 µM), for inactives: at the top dose activity change, positive = activation, usual class: activators; actives 1.3% (n = 330,000); AID 504466; note: % of control where 0% means no effect; nearly all actives have a fitted effect of over 60% in size
#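 HEK293T cells expressing luciferase-tagged ELG1 were exposed to compound or DMSO vehicle for 16 hr at 37 °C and 5% CO2. Luciferase activity was then measured with ONE-Glo after 30 min at room temperature.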
# * hit, by the source's call; u = inconclusive; x = no result shown. Calls come from the whole dose curve; as a rule, active = well fitted curve in the direction sought with a large enough effect; inconclusive = small, poorly fitted or top-dose-only effect, or another doubt; inactive = no such curve, though single readings can be large; an effect the other way counts as inactive or inconclusive. Potency is the fitted concentration of half-maximal effect.
SMILES,ELG1 DNA repair,FLuc counter,SMN2 splice up,Rab9 promoter act,NPC1 prom act,ELG1 genotox
O=C(NCc1ccncc1)C(=O)Nc1nccs1,-7%,6%,x,-4%,3%,-1%
O=C(Cc1ccccc1)NNC(=O)Nc1ccccc1,7%,17µM*,x,2%,-2%,-2%
CCOc1ccc(NC(=O)c2ccncc2)cc1,22%,u,-13%,4%,13%,u
O=C(NC1CCCC1)c1ccc2nc[nH]c2c1,6%,-1%,-1%,0%,-1%,5%
O=C(CSc1ncc(-c2ccccc2)n1-c1ccccc1)NCc1ccco1,-15%,-1%,2%,-9%,0%,-20%
N#C/C(=C(O)\C=C\c1ccccc1)c1nc2ccccc2[nH]1,12%,u,x,1%,2%,-2%
Cc1cc(NC(=O)Cn2cnc3sccc3c2=O)no1,u,x,x,x,x,0%
CSc1nc2nc3c(cc2c(=O)n1-c1ccccc1)COC(C)(C)C3,-3%,-4%,4%,-9%,-9%,-5%
O=C(N/N=C\c1cccc(Cl)c1)c1n[nH]c2c1CCCC2,u,1.7µM*,13µM*,0.71µM*,2.5µM*,u
N#CC(c1nc2ccccc2nc1N1CCCC1)S(=O)(=O)c1ccccc1 (configuration not stated),u,-1%,-7%,2%,2%,-8%
N#Cc1c(-c2cccs2)nc(SCc2ccc(Cl)cc2)[nH]c1=O,5%,-6%,x,-18%,-2%,1%
O=C(CCS(=O)(=O)c1ccccc1)Nc1ccc(-c2nc3ccccc3s2)cc1,u,-19%,1µM*,0.5µM*,1.6µM*,u
CC(=O)N1c2ccc(N=Cc3cc(Br)cc(Br)c3O)cc2CC1C (configuration not stated),-2%,9.5µM*,x,1%,-3%,2%
COc1ccc(Cl)cc1NC(=O)CCNS(=O)(=O)c1cccc2nonc12,-4%,1%,x,-3%,-36%,-5%
Cc1ccc(C(c2c(C)n(C)n(-c3ccccc3)c2=O)c2c(C)n(C)n(-c3ccccc3)c2=O)s1,23µM*,1%,-31%,-5%,-7%,-4%
CCN(CC)c1ccc(/C=N/NC(=O)c2nnn(-c3nonc3N)c2C(C)C)c(O)c1,26%,19µM*,x,-34%,-14%,-10%
COc1ccc(C)c(-n2c(N)cc(=O)n(Cc3ccccc3)c2=O)c1,-6%,-1%,x,9%,3%,0%
CCOC(=O)C1(Cc2cccc(F)c2)CCN(C(=O)C2CCCO2)CC1 (configuration not stated),1%,0%,x,-1%,2%,-2%
O=C(Nc1nc2ccc(S(=O)(=O)N3CCCC3)cc2s1)c1ccco1,13%,u,3%,9%,3%,2%
COc1ccc(N(CCCN2C(=O)c3cccc4cccc(c34)C2=O)C(=O)c2cccs2)cc1,u,-1%,-14%,-6%,8%,-1%
O=C1N=C(N2CCC(Cc3ccccc3)CC2)S/C1=C/c1cn[nH]c1-c1ccccc1,u,-1%,-10%,-2%,-4%,-12%
COc1ccc(-c2nnc3sc(COc4ccc(C)cc4)nn23)cc1,1%,u,-1%,-5%,2%,0%
COc1ccc(CCC(=O)Nc2ccc(OC)c(S(=O)(=O)N3CCCCC3)c2)cc1OC,u,4%,x,-8%,-1%,-3%
COc1cccc(OCc2cc(C(=O)N(C)CCOc3ccc(C)cc3)no2)c1,u,13µM*,x,2.8µM*,3.5µM*,u
Nc1ccc(C(=O)Nc2cccc(N)c2)cc1,u,21µM*,x,u,u,17%
SMILES,ELG1 DNA repair,FLuc counter,SMN2 splice up,Rab9 promoter act,NPC1 prom act,ELG1 genotox
COC(=O)C(C)Nc1cccc(Br)c1 (configuration not stated),10%,1%,x,-1%,-1%,0%
COc1ccccc1N1CCN(/N=C/c2ccc(O)c(O)c2)CC1,23%,u,u,-21%,-28%,u
Cc1cc(C)cc(-n2ccnc2SCC(=O)O)c1,u,-18%,u,u,u,u
COC(=O)N/N=C/c1c(C)c(C(=O)c2ccc(F)cc2)n2ccccc12,23µM*,4%,-38%,1%,1%,-16%
CC(C)OC(=O)COc1ccc(-c2ccccc2)cc1,11%,12µM*,7%,2%,0%,-5%
C/C(=N\NC(=S)NCc1ccccc1)c1ccc(C(C)(C)C)cc1,u,1%,-30%,-1%,-1%,-3%
Cc1ccc(SCC(=O)Nc2ccc(N3CCN(C)CC3)c(F)c2)c(C)c1,6%,12µM*,-15%,4%,12%,3%
COc1ccc(NC(=O)c2ccc3nccnc3c2)cc1,u,27µM*,13µM*,2µM*,4µM*,u
COC(=O)c1cc(-c2ccc(OC)cc2)n[nH]1,u,27µM*,u,u,u,u
COc1cccc(Cc2nc3ccccc3nc2SCC(=O)Nc2cccc(C)c2)c1,x,3%,x,x,x,x
COc1ccccc1NC(=S)NC1CCCCCC1,-5%,u,x,0%,-1%,-3%
O=C(O)c1c(-c2ccccc2)oc2ccc(OCc3ccc(Cl)c(Cl)c3)cc12,x,15µM*,16%,x,x,x
CCOc1ccc(NC(=O)CN2CCCC2c2cccs2)cc1S(=O)(=O)N1CCCCC1 (configuration not stated),15µM*,x,x,-5%,1%,-9%
O=C(CCCCCn1c(=O)[nH]c2ccccc2c1=O)NCCCN1CCN(c2ccccc2F)CC1,23µM*,1%,-71%,-4%,-3%,-13%
CC1c2cc3c(cc2CCN1CC(=O)Nc1ccc(S(=O)(=O)N2CCCC2)cc1)OCCCO3 (configuration not stated),u,2%,x,0%,-2%,-10%
N/C(=N\OC(=O)c1ccc(Cl)c([N+](=O)[O-])c1)c1ccccc1,u,12µM*,x,28%,-5%,13%
Cc1ccc(OCC(=O)Nc2ccc(F)cc2)cc1C,u,19µM*,6%,-2%,-2%,u
CCc1ccc(C2=NN(CCC(=O)NCCc3ccc(OC)c(OC)c3)C(=O)CC2)cc1,x,4%,x,x,x,x
O=C(NC12CC3CC(CC(C3)C1)C2)c1ccc(Br)o1,14%,17µM*,x,-2%,-2%,-12%
